{"source": "the supplement of paper PMC10732440", "tested_on": "Caenorhabditis elegans N2 infected with Nematocida parisii ERTm1", "test": "progeny production relative to DMSO uninfected control; higher = more progeny despite microsporidia infection (inhibition of infection with low host toxicity)", "details": "infection time 6 days", "in_short": "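Compound was pinned to 100 μM or 40 μM in 1% DMSO into 96-well plates containing K-medium, E. coli OP50, 15,000 N. parisii spores/μL and 100 synchronised wild-type C. elegans L1 larvae per well. Following 6 days of shaking at 21°C, worms were Rose Bengal-stained, scanned and counted with WorMachine, in three runs per compound and dose. Progeny production appears as a replicate-averaged percentage of spore-free vehicle wells.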", "note": "± gives the standard deviation of the averaged measurements.", "data": [{"compound": "CCN(CC)CCn1c(=N)n(CC(O)COc2ccc(Cl)cc2Cl)c2ccccc21", "note": "(stereo not drawn)", "values": [{"measurement": "progeny production", "setting": "40 µM", "result": "7.02 ± 2.2", "unit": "%"}, {"measurement": "progeny production", "setting": "100 µM", "result": "16.5 ± 20", "unit": "%"}]}, {"compound": "Oc1ccc(NCc2ccccc2OCc2ccccc2)cc1", "values": [{"measurement": "progeny production", "setting": "40 µM", "result": "5.72 ± 3.1", "unit": "%"}, {"measurement": "progeny production", "setting": "100 µM", "result": "8.25 ± 6.3", "unit": "%"}]}, {"compound": "C=C(C)n1c(=O)n(Cc2ccccc2C)c2ccccc21", "values": [{"measurement": "progeny production", "setting": "40 µM", "result": "6.26 ± 0.83", "unit": "%"}, {"measurement": "progeny production", "setting": "100 µM", "result": "14.5 ± 10", "unit": "%"}]}, {"compound": "N#C/C(=C1/SC[C@H](c2ccc(Cl)cc2Cl)S1)n1ccnc1", "values": [{"measurement": "progeny production", "setting": "40 µM", "result": "3.11 ± 0.38", "unit": "%"}, {"measurement": "progeny production", "setting": "100 µM", "result": "4.59 ± 2.5", "unit": "%"}]}, {"compound": "Cc1nc(N(C)C(=O)Cc2ccc(-c3ccccn3)cc2)sc1S(N)(=O)=O", "values": [{"measurement": "progeny production", "setting": "40 µM", "result": "3.86 ± 0.4", "unit": "%"}, {"measurement": "progeny production", "setting": "100 µM", "result": "12.9 ± 8.8", "unit": "%"}]}, {"compound": "Cc1[nH]c2ccccc2c1CC(=O)N[C@@H](Cc1ccccc1)C(=O)N(C)c1ccccc1", "values": [{"measurement": "progeny production", "setting": "40 µM", "result": "4.28 ± 2.4", "unit": "%"}, {"measurement": "progeny production", "setting": "100 µM", "result": "17.6 ± 9.7", "unit": "%"}]}, {"compound": "O=C(c1nc2c(C(F)(F)F)cc(C3CC3)cn2c1Cl)N1CCN([C@H]2CC[C@H](O)CC2)C(=O)C1", "values": [{"measurement": "progeny production", "setting": "40 µM", "result": "3.88 ± 1.4", "unit": "%"}, {"measurement": "progeny production", "setting": "100 µM", "result": "14.2 ± 1.2", "unit": "%"}]}, {"compound": "C[C@@H](NC(=O)c1cccc(-c2cnc(-c3cc4ccccc4cn3)[nH]2)c1)c1ccc(F)cc1", "values": [{"measurement": "progeny production", "setting": "40 µM", "result": "5.74 ± 3.9", "unit": "%"}, {"measurement": "progeny production", "setting": "100 µM", "result": "8.24 ± 5.7", "unit": "%"}]}, {"compound": "O=[N+]([O-])c1cn2c(n1)OC[C@@H](OCc1ccc(OC(F)(F)F)cc1)C2", "values": [{"measurement": "progeny production", "setting": "40 µM", "result": "7.03 ± 0.77", "unit": "%"}, {"measurement": "progeny production", "setting": "100 µM", "result": "11.4 ± 5.1", "unit": "%"}]}]}
